Results published in ChEMBL document CHEMBL4513216, “Probing the Open Global Health Chemical Diversity Library for Multistage-Active Starting Points for Next-Generation Antimalarials” (ACS Infect Dis, 2020).
About 8,600 (12%) of roughly 69,000 compounds showed an effect of 50% or more. This is one part of a sample in which strong results are shown more often than they occur.

test system: Plasmodium berghei; test: Screen against P. berghei liver stage (PbLuc), transformed with Luciferase, at 10uM; format: functional, HepG2; conditions: tested at 10 uM

Row | Compound | INHIBITION [%]
1 | CCN(C)c1ncnc2c1CCN(c1ccc(C)nn1)CC2 | 39.4
2 | CCc1nc(CNCCn2cc(C)cn2)no1 | 0.914
3 | CN(C)C(=O)COC[C@]12COC[C@H]1CN(Cc1ccco1)C2 | -3.33
4 | C=C(C)CN1CCN(Cc2cnc(-c3ccccc3C)nc2)CC1 | 9.93
5 | Cc1ccc(N2CCCC(NCc3cccs3)C2)nn1 (configuration not stated) | -19.4
6 | COCc1cncc2c1CCN(C(=O)c1ccc(C#N)cc1)C2 | 5.89
7 | CCC(=O)N1CCC(c2nc(O)c3c(n2)CN(C2CCCCC2)CC3)C1 (configuration not stated) | 38.8
8 | CC1(C(=O)N2CCOCC2)CN(C2CCCCC2)CCO1 (configuration not stated) | 56.8
9 | Cc1cnn(C2CCCN(C(=O)c3cc(C4CC4)on3)C2)c1 (configuration not stated) | 59
10 | Cn1c(=NC(=O)CSCC(=O)Nc2nccs2)sc2ccccc21 | 32.8
11 | O=C(NC1CC1)N1CC[C@H]2[C@H]1CCN2c1nncs1 | -19.8
12 | Cc1cccc2c1nc1n2[C@@H](CNC(=O)NC(C)C)COC1 | 11.6
13 | COc1ccc(CN2C[C@H]3CC[C@@H](C2)N(Cc2snnc2C)C3)cc1 | 73.5
14 | CC(=O)N1CCCc2sc(C(=O)Nc3ccc(C)nc3)nc21 | 34.6
15 | COc1c(Br)c(C(=O)NC2CC2)nn1C | 33.3
16 | COc1cccc(OCC2CCCN(C(=O)CCn3ccnc3)C2)c1 (configuration not stated) | 82.2
17 | CCCC(=O)N1CCN(Cc2cc(-c3ccncc3)nn2C)CC1 | 8.72
18 | CC(C)CCC(=O)N1CCCC2(CCN(Cc3ccccc3C#N)C2)C1 (configuration not stated) | 1.71
19 | Cc1nn(C)c(C)c1C(=O)NCc1cccnc1OC1CCCC1 | 37.6
20 | Cn1nc2c(cc1=O)CN(Cc1nc(-c3cccs3)no1)CC2 | 26.1
21 | Clc1cccc(C(CNCc2cccnc2)N2CCOCC2)c1 (configuration not stated) | 23.2
22 | CN(Cc1cccnc1N)Cc1cccc2ncccc12 | 83

Row | Compound | INHIBITION [%]
23 | COc1cc(CNCCC(N)=O)c2c(c1)CC(C)O2 (configuration not stated) | 49.4
24 | O=c1occ(CN2CCSCC2)c(O)c1CN1CCCC1 | 4.93
25 | CC(C)Nc1cccc(CNC(=O)N2CCC[C@@H]2CO)c1 | 52.2
26 | COCCn1cc2c(n1)C(CNCc1ccco1)OCC2 (configuration not stated) | -11.5
27 | Cc1cccc(OCCCN2CCC(N(C)Cc3noc(C)n3)C2)c1 (configuration not stated) | 1.75
28 | Oc1cccc2ccc(CN3CCC4(CCNCC4)C3)nc12 | 15.9
29 | CC(Cn1ccnc1)NC(=O)Nc1ccccn1 (configuration not stated) | 29.95
30 | COCCN1CCN(Cc2ccc(Cl)cc2)[C@H]2CS(=O)(=O)C[C@H]21 | 52.1
31 | COc1ccc(C[C@H]2CN(C(=O)c3cc(C)no3)CC[C@H]2OC)cc1 | -22.1
32 | O=C1COc2cc(C(=O)NS(=O)(=O)c3cc(Cl)ccc3Cl)ccc2N1 | 37.4
33 | CC(NC(=O)NCCn1ccnc1)c1ccc2c(c1)OCCCO2 (configuration not stated) | -9.37
34 | COc1ccc(NC(=O)N2CCC(c3nnc[nH]3)CC2)cc1C | 37.6
35 | O=C(NC1CC1)C1CCc2nnc(C3CC3)n21 (configuration not stated) | 53.2
36 | Cc1cc(C)n(CC2CN(CC(=O)Nc3cccnc3)CCO2)n1 (configuration not stated) | -14.3
37 | CN(C)C[C@@H]1CCC[C@@H]2CN(c3ncccn3)C[C@@H]21 | 16.1
38 | CCc1nnc(CN(C)c2nc(C(C)C)nc3c2cnn3C)o1 | 53.5
39 | Cn1ccnc1CN1CCC2(CC1)Cc1ccccc1CNC2=O | 23.6
40 | CN(C)C1CC2(CCN(C(=O)NC3CC3)CC2)c2ccccc21 (configuration not stated) | 61.1
41 | Cc1ccc(NC2CCN(C(=O)COC3CCCCC3)CC2)nn1 | -7.81
42 | CCCc1nnc2sc(C3CCN(CCOC)CC3)nn12 | 31.2
43 | COc1ccnc(N2CCCN(Cc3ncc(C(C)C)o3)CC2)n1 | 9.76
44 | Cc1ccccc1N1CC2(CCCCN2CC2CC2)CC1=O (configuration not stated) | 5.63

Row | Compound | INHIBITION [%]
45 | O=C(c1ccnc(N2CCOC(C(F)(F)F)C2)c1)N1CCOCC1 (configuration not stated) | 12.7
46 | c1cnnc(N2CCCC2CNCCc2cccs2)c1 (configuration not stated) | 91
47 | CN(C)c1ncnc2c1CCN(Cc1nccs1)CC2 | -12.1
48 | OCC1(CNC2CCc3cc4c(cc32)OCCO4)CC1 (configuration not stated) | -122
49 | c1cnc(N2CCO[C@H]3[C@H](OCCN4CCCC4)CC[C@@H]32)nc1 | 43.8
50 | CC(NC(=O)N1CCCN(C)CC1)c1ccc2c(c1)OCCO2 (configuration not stated) | -9.39
51 | CN(C)Cc1cccc(C(=O)N2CCCC(n3cncn3)C2)c1 (configuration not stated) | 29.2
52 | Cc1ccccc1N1CCCN(C(=O)CCc2ccncc2)CC1 | 26.9
53 | O[C@H]1CN(Cc2cc3ccccc3o2)CC[C@@]12CCCO2 | 15.9
54 | Cc1nc(C)n(CC2CN(c3ncccc3C#N)CCO2)n1 (configuration not stated) | -14.7
55 | CCn1cnnc1CNC(=O)N1CCN(C(C)C)CC1 | 21.5
56 | Cc1cc(C)cc(C(=O)Nc2cn[nH]c2)c1 | 7.77
57 | Cc1ccc(F)cc1S(=O)(=O)NCc1[nH]ncc1Br | 1.62
58 | COCC1CC2(CCN(Cc3cccnc3)CC2)CN1c1ncccn1 (configuration not stated) | 22.2
59 | CC(C)c1ncc(Cl)c(C(=O)N2CCN(C3CC3)CC2)n1 | 40.7
60 | CS(=O)(=O)CCCSc1cccc(C#N)c1 | -9.08
61 | Cn1nc(C2CN(S(C)(=O)=O)C2)c2nccnc21 | 35.2
62 | CN(C(=O)Cc1cccs1)C1CCN(c2ccccn2)CC1 | 54.4
63 | CC(C)(O)CN1CCN(C(=O)c2sccc2C#N)CC1 | 54.4
64 | CN(Cc1ccc(C#N)cc1)Cn1nccc1-c1cccnc1 | 50.5
65 | O=C(C1CC(F)(F)C1)N1C[C@@H]2CN(Cc3ccoc3)CCO[C@@H]2C1 | -35.1
66 | O=C(c1cncc(NCC2COc3ccccc3C2)n1)N1CCCCC1 (configuration not stated) | 0.348

Row | Compound | INHIBITION [%]
67 | COc1cccc(OCc2cc(C(=O)NC[C@H]3CCCN3)n[nH]2)c1 | 25.4
68 | CC(Nc1ncnc2c1CCNC2)c1ccc2c(c1)CCCC2 (configuration not stated) | 88.6
69 | O=C(NCCC(=O)N1CCCCCC1)c1c(O)cc(F)cc1F | 29.5
70 | NC(=O)C1CCN(C(=O)c2cccn2Cc2cccs2)C1 (configuration not stated) | 11.6
71 | Cc1cc(C)c2c(c1)NC(=O)C2CC(=O)O (configuration not stated) | 27.6
72 | CC(C)(O)c1cn(C2CCN(c3ncccc3Cl)CC2)nn1 | 25.7
73 | O=C(C1NCCc2[nH]cnc21)N1CCC2(C=Cc3ccccc32)CC1 (configuration not stated) | 53
74 | Cn1ccnc1C1(O)CCN(C(=O)CCc2ccccc2)CC1 | 27.465
75 | Cc1cc(N(C)C)nc(C2(C)CCCN2C(=O)c2ccn(C)n2)n1 (configuration not stated) | 36.4
76 | Cc1cnn(CC2CCCN2C(=O)c2ccc(-n3cccn3)nc2)c1 (configuration not stated) | 16.2
77 | CC(C)n1nc(CN2CCOCC2)c2c1CN(C(=O)c1ccno1)C2 | 62.3
78 | Cn1ccnc1C(=O)N1CCC2(CCN2c2ncccn2)C1 (configuration not stated) | 71.3
79 | OC1CCN(C2CCN(Cc3cccc(Cn4cccn4)c3)CC2)CC1 | 24.9
80 | c1ccc(CNC[C@H]2COCc3nc4cccnc4n32)cc1 | 54.7
81 | CN(C)c1cc(CC(NC(=O)C2CC2)c2ccccc2)nc(C2CC2)n1 (configuration not stated) | 37.1
82 | CC(C)c1n[nH]c(C2CN(C(=O)COc3ccc(F)cc3)CCO2)n1 (configuration not stated) | 8.41
83 | C[C@@H]1CN(c2nc(N)nc3c2CCC3)C[C@]1(C)O | 8.53
84 | CCC(c1ccc(F)cc1F)S(=O)(=O)CCO (configuration not stated) | 23.8
85 | CN1CCOC(CNCc2coc(-c3cccc(Cl)c3)n2)C1 (configuration not stated) | 33.7
86 | COCCn1cc(NC(=O)NC(C)c2ccc(Cl)s2)cn1 (configuration not stated) | -6.04
87 | CCOc1ncnc2c1CCN(C(=O)CN(C)C)CC2 | 42.3
88 | COCCn1c2c(ccc1=O)CCN(C(=O)Cc1ccsc1)CC2 | 27.5

Row | Compound | INHIBITION [%]
89 | Cc1nnc2n1CCN(Cc1csc(COc3ccccc3)n1)C2 | -0.113
90 | Cc1ccc(OCCCNC(=O)CN(C)c2ccc(C#N)cn2)cc1 | 49.3
91 | CCN1CC(C(=O)NCCc2csc(-c3ccncc3)n2)CC1=O (configuration not stated) | -2.92
92 | CCCOCC1CCN(C(=O)Cn2ncc(N3CCCC3)cc2=O)C1 (configuration not stated) | -13.6
93 | Cc1ccc(Cn2nc(C)c3c(C(=O)O)c(Cl)c(C4CC4)nc32)cc1 | 31.7
94 | OCc1cccc(CNCc2cccc3c2OCCO3)c1 | -33.4
95 | COc1cc(N2C[C@@H]3COC[C@]3(C(=O)NC3CC(F)(F)C3)C2)ncn1 | 31.4
96 | CN(C)c1ccc(C(=O)Nc2ccn(CCc3ccncc3)n2)cn1 | -17.7
97 | CN(Cc1ccco1)[C@@H]1CN(Cc2ccc(F)cc2)C[C@@H]2CCCO[C@@H]21 | 31.8
98 | CNC(=O)C1CN(C)CCN1c1nc(C)cc(C)n1 (configuration not stated) | -5.8
99 | COc1ccc(Cl)cc1NCC(=O)NCc1cccnc1OC | -12.2
100 | NCc1ccccc1Sc1ccc(O)cc1 | 39.4
101 | Cc1nc(CN(C)C)cc(N2CCCC(COc3ccc(F)cc3)C2)n1 (configuration not stated) | 79.5
102 | Cc1cccc(NC(=O)c2nn(C3CCS(=O)(=O)C3)c3c2CCCC3)n1 (configuration not stated) | 30.8
103 | CC(=O)N1CCCc2ccc(S(=O)(=O)N3CCCCC3C)cc21 (configuration not stated) | 54.4
104 | COCc1ccccc1CNC(=O)CNc1ccccc1C(C)=O | -1.79
105 | COCCN1CCc2ncnc(OC(C)C)c2CC1 | 37.5
106 | COc1cccc(C2CCN2C(=O)c2cnccn2)c1 (configuration not stated) | -3.81
107 | O=C(O)C1CC2(CCN(c3nccc4ccccc34)CC2)CN1 (configuration not stated) | 93.1
